# From PubChem BioAssay (NCI)
# This is part of a sample that, as a whole, favours compounds with a hit. Of some 79,000 tested, about 15% had one in any assay. A number with no mark means an inactive call. The source made the active and inactive calls. No stated cut-off is given here; in the data, active means growth inhibition above about 70%; inactive means the rest.
# What was measured:
# [1] = NCI Yeast Anticancer Drug Screen. Data for the rad52 strain (AID 147);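 further: 0% = growth of vehicle-treated control cultures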; details: S. cerevisiae rad52 mutant growth inhibition, hits give high values
# Procedure, shortened: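 The repair-mutant yeast strain was incubated with compounds, then growth was read and inhibition derived relative to vehicle.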
# [2] = NCI Yeast Anticancer Drug Screen. Data for the wt1 strain (AID 149);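 further: 0% = growth of vehicle-treated wt1 cultures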; details: S. cerevisiae wt1 strain (SPY 50644) growth inhibition, hits give high values
# Procedure, shortened: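 Vehicle-normalised growth inhibition; strain wt1; compound exposure.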
# [3] = NCI Yeast Anticancer Drug Screen. Data for the rad50EPP+ strain (AID 151);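 further: 0% = growth of vehicle-treated control cultures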; details: S. cerevisiae rad50 mutant strain, hits give high values
# Procedure, shortened: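 Vehicle-normalised growth inhibition; rad50EPP+ yeast strain, altered in DNA damage repair, compound-treated.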
# [4] = NCI Yeast Anticancer Drug Screen. Data for the mgt1 strain (AID 153); details: S. cerevisiae mgt1 mutant growth inhibition, hits give high values
# Procedure, shortened: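 Vehicle-normalized growth inhibition is determined in mgt1 yeast, a strain selected for a defined alteration in DNA repair or cell cycle control.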
# [5] = NCI Yeast Anticancer Drug Screen. Data for the rad50 strain (AID 155);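 further: 0% = growth of vehicle-only cultures of the same strain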; details: S. cerevisiae rad50 strain growth inhibition, hits give high values
# Procedure, shortened: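 A DNA repair-deficient yeast mutant serves as the test organism; compound-induced growth inhibition is calculated against vehicle-treated cells.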
# [6] = NCI Yeast Anticancer Drug Screen. Data for the mec2-1 strain (AID 157); details: S. cerevisiae mec2-1 strain, hits give high values
# Procedure, shortened: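 Mutant yeast (mec2-1) grown with compound; growth inhibition relative to vehicle control reported.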
# [7] = NCI Yeast Anticancer Drug Screen. Data for the rad14 strain (AID 159);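 further: 0% = growth of vehicle-treated control cultures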; details: S. cerevisiae rad14 strain growth inhibition, hits give high values
# Procedure, shortened: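 Vehicle-treated cultures served as the baseline for growth inhibition of a DNA repair-mutant yeast strain exposed to each compound.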
# [8] = NCI Yeast Anticancer Drug Screen. Data for the sgs1 mgt1 strain (AID 161);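 further: 0% = growth of cultures given vehicle only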; details: S. cerevisiae sgs1 mgt1 strain, hits give high values
# Procedure, shortened: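 Percent growth inhibition was derived by comparing compound-exposed mutant yeast with vehicle-exposed cultures. The strain carries alterations in DNA damage repair.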
# [9] = NCI Yeast Anticancer Drug Screen. Data for the CLN2oe strain (AID 163);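 further: 0% = growth of vehicle-only control cultures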; details: S. cerevisiae CLN2oe strain, hits give high values
# Procedure, shortened: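 Compounds are applied to yeast harbouring a defined cell-cycle control change; reduced growth compared with vehicle-treated controls gives the value.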
# [10] = NCI Yeast Anticancer Drug Screen. Data for the cln2 rad14 strain (AID 165);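 further: 0% = growth equal to vehicle treated cultures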; details: S. cerevisiae cln2 rad14 strain, hits give high values
# Procedure, shortened: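 Readout is yeast growth inhibition versus vehicle-treated controls, using a strain with cln2 and rad14 alterations exposed to compound.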
# [11] = NCI Yeast Anticancer Drug Screen. Data for the bub3 strain (AID 167); details: S. cerevisiae bub3 mutant strain, hits give high values
# Procedure, shortened: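 Inhibition values come from growth of compound-treated mutant yeast normalised to vehicle-treated controls.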
# [12] = NCI Yeast Anticancer Drug Screen. Data for the wt2 strain (AID 169);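 further: 0% = growth of vehicle-treated yeast cultures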; details: S. cerevisiae wt2 strain growth inhibition, hits give high values
# Procedure, shortened: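 Against vehicle-treated controls, the growth of yeast exposed to each compound was compared, and the inhibition was recorded.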
# [13] = NCI Yeast Anticancer Drug Screen. Data for the sgs1 strain (AID 173);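 further: 0% = growth of vehicle-only control cultures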; details: S. cerevisiae sgs1 mutant, hits give high values
# Procedure, shortened: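 Each compound was added to cultures of the altered yeast strain. Growth was recorded, and inhibition was derived by comparison with vehicle controls.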
# [14] = NCI Yeast Anticancer Drug Screen. Data for the rad18 strain (AID 177); details: S. cerevisiae rad18 mutant growth inhibition, hits give high values
# Procedure, shortened: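 Vehicle-treated cultures served as the baseline for scoring compound-induced growth inhibition in DNA-repair-mutant yeast.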
# [15] = at 5.0 µM (retest, dose inferred, filed as 0.5)
# [16] = at 50.0 µM (retest, dose inferred, filed as 5.0)
compound,measurement,setting,value
CCCCS(=O)(=O)Nc1ccc(Nc2c3ccccc3nc3ccccc23)c(OC)c1,growth inhibition,[1]; at 1.2 µM,54%
same,growth inhibition,[1]; at 3.7 µM,80% (active)
same,growth inhibition,[1]; at 11.0 µM,90% (active)
same,growth inhibition,[1]; at 33.0 µM,93% (active)
same,growth inhibition,[1]; at 100.0 µM,96% (active)
same,growth inhibition,[2]; at 1.2 µM,-38%
same,growth inhibition,[2]; at 3.7 µM,-34%
same,growth inhibition,[2]; at 11.0 µM,-36%
same,growth inhibition,[2]; at 33.0 µM,44%
same,growth inhibition,[2]; at 100.0 µM,96% (active)
same,growth inhibition,[3]; at 1.2 µM,-20%
same,growth inhibition,[3]; at 3.7 µM,-11%
same,growth inhibition,[3]; at 11.0 µM,10%
same,growth inhibition,[3]; at 33.0 µM,53%
same,growth inhibition,[3]; at 100.0 µM,81% (active)
same,growth inhibition,[4]; at 1.2 µM,-49%
same,growth inhibition,[4]; at 3.7 µM,-46%
same,growth inhibition,[4]; at 11.0 µM,-33%
same,growth inhibition,[4]; at 33.0 µM,64%
same,growth inhibition,[4]; at 100.0 µM,96% (active)
same,growth inhibition,[5]; at 1.2 µM,39%
same,growth inhibition,[5]; at 3.7 µM,78% (active)
same,growth inhibition,[5]; [15],86% (active)
same,growth inhibition,[5]; at 11.0 µM,89% (active)
same,growth inhibition,[5]; at 33.0 µM,94% (active)
same,growth inhibition,[5]; [16],98% (active)
same,growth inhibition,[5]; at 50.0 µM,45%
same,growth inhibition,[5]; at 100.0 µM,96% (active)
same,growth inhibition,[6]; at 1.2 µM,-29%
same,growth inhibition,[6]; at 3.7 µM,-9%
same,growth inhibition,[6]; [15],15%
same,growth inhibition,[6]; at 11.0 µM,37%
same,growth inhibition,[6]; at 33.0 µM,91% (active)
same,growth inhibition,[6]; [16],98% (active)
same,growth inhibition,[6]; at 50.0 µM,47.5%
same,growth inhibition,[6]; at 100.0 µM,98% (active)
same,growth inhibition,[7]; at 1.2 µM,-31%
same,growth inhibition,[7]; at 3.7 µM,-25%
same,growth inhibition,[7]; at 11.0 µM,-9%
same,growth inhibition,[7]; at 33.0 µM,79% (active)
same,growth inhibition,[7]; at 100.0 µM,96% (active)
same,growth inhibition,[8]; [15],44%
same,growth inhibition,[8]; [16],99% (active)
same,growth inhibition,[8]; at 50.0 µM,84% (active)
same,growth inhibition,[9]; at 1.2 µM,10%
same,growth inhibition,[9]; at 3.7 µM,3%
same,growth inhibition,[9]; at 11.0 µM,6%
same,growth inhibition,[9]; at 33.0 µM,72% (active)
same,growth inhibition,[9]; at 100.0 µM,91% (active)
same,growth inhibition,[10]; [15],25%
same,growth inhibition,[10]; [16],95% (active)
same,growth inhibition,[10]; at 50.0 µM,77% (active)
same,growth inhibition,[11]; at 1.2 µM,-53%
same,growth inhibition,[11]; at 3.7 µM,-63%
same,growth inhibition,[11]; [15],43%
same,growth inhibition,[11]; at 11.0 µM,-35%
same,growth inhibition,[11]; at 33.0 µM,60%
same,growth inhibition,[11]; [16],96% (active)
same,growth inhibition,[11]; at 50.0 µM,76.9% (active)
same,growth inhibition,[11]; at 100.0 µM,96% (active)
same,growth inhibition,[12]; at 1.2 µM,-13%
same,growth inhibition,[12]; at 3.7 µM,-22%
same,growth inhibition,[12]; at 11.0 µM,-13%
same,growth inhibition,[12]; at 33.0 µM,41%
same,growth inhibition,[12]; at 100.0 µM,93% (active)
same,growth inhibition,[13]; at 1.2 µM,1%
same,growth inhibition,[13]; at 3.7 µM,3%
same,growth inhibition,[13]; at 11.0 µM,20%
same,growth inhibition,[13]; at 33.0 µM,79% (active)
same,growth inhibition,[13]; at 100.0 µM,97% (active)
same,growth inhibition,[14]; at 1.2 µM,-14%
same,growth inhibition,[14]; at 3.7 µM,-15%
same,growth inhibition,[14]; at 11.0 µM,0%
same,growth inhibition,[14]; at 33.0 µM,78% (active)
same,growth inhibition,[14]; at 100.0 µM,96% (active)
